Source: PubChem
SKKanGAS inh = blocks kanamycin growth of S. pyogenes SKKanGAS strain. AID 1662. inhibition, % at 7.5 µM. 1.3% of 300,000 active. BacTiter-Glo, 6 h;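 active = mean replicate score, as percent of positive control median, at least 50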;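 also: strain carries kanamycin resistance gene driven by streptokinase promoter and grows in 40 µg/ml kanamycin; loss of luminescence reflects streptokinase promoter inhibition or plain growth inhibition; 0% = median of DMSO wells and 100% = positive control at its reference dose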
TIM10 inh = TIM10 yeast growth inhibition | S. cerevisiae TIM10 strain growth, BacTiter-Glo luminescence, 24 h | inhibition, % at 10 µM | 1.4% of 330,000 active | AID 463195;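 active = inhibition of 40% or more at the single tested concentration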;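 also: wild-type TIM10 isogenic control strain grown at permissive 25 °C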
tim10-1 inh = growth inhibitors of tim10-1 mutant yeast | S. cerevisiae tim10-1 ts strain growth, BacTiter-Glo, 24 h | inhibition, % at 20 µM | 2.2% of 330,000 active;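 active = inhibition of at least 40%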;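 also: mutant grown at 25 °C; 0% = DMSO wells with yeast and 100% = wells holding no yeast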
tim23-1 inh = tim23-1 yeast growth inhibition | 1.3% of 330,000 active | AID 463212 | inhibition, % at 20 µM | S. cerevisiae tim23-1 growth, BacTiter-Glo luminescence, 24 h;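 active = growth inhibition of the mutant yeast at or above 50%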;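 also: temperature-sensitive mutant grown at 25 °C; plate controls were DMSO-treated mutant yeast for no effect and medium wells lacking yeast for full effect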
PfHsp90 yeast 2 = growth inhibition of yeast expressing Plasmodium Hsp90; S. cerevisiae expressing PfHsp90, BacTiter-Glo ATP, 48 h; yeast lacking PDR1 and PDR3 efflux regulators; inhibition, % at 9.4 µM; 0.32% of 310,000 active; AID 504621;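 active = every replicate shows inhibition above about 80%, whatever the replicate mean, limit read from the data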;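 also: 0% = DMSO neutral controls and 100% = 20 µM radicicol positive controls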
NALP1 inh = NALP1 inhibition. 0.61% of 280,000 active. S. cerevisiae NALP1/ASC/caspase-1 growth, X-gal OD620, 72 h. inhibition, % at 10 µM; in the data active = inhibition mostly above about 24%, no sharp cut-off; inactive = mostly below about 32%
tim10-1 conf = tim10-1 yeast growth inhibition, confirmed; inhibition, % at 20 µM; shares compounds with tim10-1 inh; 56% of 7,400 active; S. cerevisiae tim10-1 ts strain growth, BacTiter-Glo, 24 h;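 active = inhibition of yeast growth at or above a set limit in either of two repeat tests at 20 µM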;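 also: tim10-1 mutant grown at permissive 25 °C to find synthetic lethal compounds; 0% = DMSO yeast wells and 100% = medium wells without yeast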
* = called active by the depositor; . = no result given. Hits are enriched below; roughly 4.8% of the tested compounds scored in any of these assays.

SMILES | SKKanGAS inh | TIM10 inh | tim10-1 inh | tim23-1 inh | PfHsp90 yeast 2 | NALP1 inh | tim10-1 conf
COc1ccccc1CNC(=O)c1ccc(CS(=O)Cc2cccc(Cl)c2)o1 (stereo not given) | 0 | 0 | 23 | 9 | 1 | 5 | .
CCOC(=O)c1csc(NC(=O)c2ccccc2)n1 | -2 | 16 | 3 | 18 | -23 | -2 | .
CCCCCCC(=O)N(O)C1CC(=O)N(c2ccc(C)cc2)C1=O (stereo not given) | 3 | 37 | 71* | 29 | 106* | 2 | 44*
O=C(CSc1nnc(-c2ccc(O)cc2)o1)N1CCOCC1 | -3 | -12 | 2 | -10 | -11 | 9 | .
COc1cc(/C=C(\C#N)C(=O)NCc2cccs2)ccc1O | 3 | 28 | 42* | 30 | -10 | 20 | 28
O=S(=O)(c1ccc2c(c1)OCCO2)N1CCC(n2nnc3cc(F)ccc32)CC1 | -1 | 35 | 42* | 34 | . | 40 | 30
COC(=O)c1ccccc1NS(=O)(=O)c1ccc2c3c(cccc13)C(=O)N2 | -9 | -15 | 5 | -1 | -9 | 15 | .
O=C(NCCCN1CCOCC1)c1c(F)cccc1F | -2 | -11 | -2 | -4 | -46 | 11 | .
Cc1cc(C)c2c(-n3cccc3)c(C(=O)NNS(=O)(=O)c3ccc(Cl)cc3)sc2n1 | 29 | 32 | 43* | 40 | -17 | -5 | 32*
COc1ccc(Cn2c(=S)[nH]c3ccsc3c2=O)cc1 | -1 | 28 | 51* | 21 | -29 | 23 | 19
O=c1c2ccccc2n(Cc2cccc(F)c2)c(=O)n1C1CCCC1 | 30 | 25 | 35 | 33 | 10 | -11 | .
Cn1c2ccccc2c(=O)c2ccc(C#CC3(O)CCCCC3)cc21 | 63* | -5 | 47* | -5 | 2 | 8 | 34*
CC(C)(C)c1ccc(-c2n[nH]c(=S)n2Cc2ccccc2)cc1 | 4 | 29 | 45* | 37 | 17 | -7 | 38*
CCCOc1ccc(C(=O)N2CCN(c3ccc(N)cc3Cl)CC2)cc1 | 1 | 33 | 48* | 42 | 21 | -1 | 35*
COc1cc(C2=NOC(C(=O)N3CCCc4ccccc43)C2)cc(OC)c1OC (stereo not given) | 1 | 21 | 40* | 24 | 12 | 2 | 26
Cc1cccc(N/N=C(\C=N\N)C(=O)c2ccc(Br)cc2)c1 | 32 | 31 | 32 | 7 | . | -8 | .
OC(COCC(F)(F)C(F)(F)C(F)(F)C(F)F)Cn1c2ccc(Cl)cc2c2cc(Cl)ccc21 (stereo not given) | 110* | 31 | 41* | 24 | -47 | 43 | 36*
Cc1cccc(C)c1OCC(=O)N(Cc1ccc(Cl)cc1)C1CCS(=O)(=O)C1 (stereo not given) | -5 | 15 | 40* | 36 | 5 | -2 | -7
COc1ccc(COC(=O)Nc2cc3c(C(F)(F)F)nn(C)c3s2)cc1 | 4 | 14 | 44* | 12 | -3 | -21 | 26
COC(=O)c1ccc(/C=C/C(=O)c2cccc(OC)c2)cc1 | 18 | 20 | 42* | 36 | 7 | 39 | 34*
Cc1ccc([N+](=O)[O-])cc1NC(=O)CN(C(=O)c1ccccc1Cl)C1CCCCC1 | 11 | 20 | 40* | 31 | -3 | 25 | 17
Cc1cccc(-n2c(O)c(C=NC3CCS(=O)(=O)C3)c3ccccc3c2=O)c1 (stereo not given) | 2 | -3 | -1 | 1 | 14 | -2 | .
O=C(Nn1c(SCc2ccc(F)cc2)nc2ccsc2c1=O)c1ccccc1 | 4 | 20 | 40* | 26 | -39 | 34 | 19
O=C(NC1CCCC1)C(c1cccnc1)N(CCc1ccccc1)C(=O)c1ccco1 (stereo not given) | -15 | 8 | 3 | 14 | 25 | 18 | .
O=c1c2c(-c3cccs3)csc2ncn1/N=C/c1ccc(OC(F)F)cc1 | 13 | 38 | 47* | 46 | 0 | 22 | 39*
SMILES | SKKanGAS inh | TIM10 inh | tim10-1 inh | tim23-1 inh | PfHsp90 yeast 2 | NALP1 inh | tim10-1 conf
O=C(NC1CC(=O)N(c2ccc3c(c2)OCCO3)C1)N1CCC(O)CC1 (stereo not given) | -4 | 6 | 8 | 18 | -16 | . | .
Cc1nn(C)cc1[C@@H]1C[C@H]2CN(Cc3cccc(Cl)c3)C(=O)[C@]23CCCN13 | -5 | 6 | 4 | 0 | -4 | 6 | .
CC(=O)c1c(C)[nH]c(C(=O)OCC(=O)Nc2nnc(-c3ccccc3)o2)c1C | . | -5 | 0 | 0 | -26 | . | .
O=[N+]([O-])CC(c1ccccc1)P(=O)(c1ccccc1)c1ccccc1 (stereo not given) | 6 | 0 | 41* | 28 | -7 | -8 | 14
CC1CCC2(CC1)NC(=O)N(CC(=O)N1CCN(c3ccccc3)CC1)C2=O (stereo not given) | . | 7 | 2 | 3 | 32 | . | .
O=c1cc(-c2ccccc2)nc(Cc2c(Cl)cccc2Cl)[nH]1 | -1 | 2 | -37 | -3 | -4 | 9 | .
Fc1ccc(-c2nc3nc4ccccc4nc3n2Cc2ccco2)cc1 | 3 | 36 | 43* | 49 | 9 | -4 | 33*
c1ccc2c(c1)OC(CCCN1CCCCC1)c1ccccc1S2 (stereo not given) | -3 | 6 | 18 | -18 | 2 | 25 | .
CCOC(=O)Cc1cc(-c2ccc(O)cc2)nc2ccc3ccccc3c12 | 14 | 19 | 42* | 22 | -20 | 15 | 24
CCN(CC)C(=O)c1c2c(nc3ccccc13)-c1ccccc1CC2 | 0 | 37 | 42* | 33 | 32 | 30 | 17
CCCCC(CCC(=O)O)(C(=O)OCC)c1csc(Nc2ccccc2)n1 (stereo not given) | 2 | 16 | 42* | 24 | -19 | 3 | 11
CN(c1ccc(OCC(=O)NCCc2ccccc2)cc1)S(=O)(=O)c1ccc(Cl)cc1 | 5 | 4 | 19 | 12 | . | . | .
CC(=O)c1ccc(-c2cccc(-c3nc4ccccn4c3NC3CCCCC3)c2)cc1 | 31 | 23 | 25 | 19 | 2 | . | .
Cc1ccc(C)c(N2CCN(C(=O)c3cc4ccccn4n3)CC2)c1 | 0 | 20 | 41* | 46 | -4 | 28 | 35*
CCCCN=c1scc(-c2ccc3c(c2)NC(=O)CO3)n1N=C1CCCC1 | 9 | 32 | 44* | 22 | . | -20 | 7
CN(Cc1cccc(F)c1)C(=O)c1ccc2c(=O)n3c(nc2c1)CCC3 | 14 | 0 | 12 | 21 | -9 | -2 | .
COC(=O)c1c(NC(=O)C(=O)N2CCOCC2)sc2c1CCC2 | 6 | 11 | 24 | 22 | 1 | 14 | .
COc1cc(NC(=O)CSc2nc3ncnc(N)c3[nH]2)c(C(=O)O)cc1OC | 1 | -3 | 9 | 8 | 0 | 25 | .
